Twelve compounds from the supplement of paper PMC10646978 can be followed below.

± gives the standard deviation.

Holding throughout (conditions): modulator concentration 10 µM
Experiment [1] has as its system RAW-Dual (murine macrophage reporter line). Briefly: NF-kB reporter (SEAP) activity fold change vs agonist alone; higher = enhanced NF-kB activity. In short, it runs like this: (§1)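 RAW-Dual murine macrophage reporter cells were plated at 50 000 per well in 384-well plates, pin-transferred compound to 10 μM final, and pre-incubated for 1 hour at 37 °C before a PRR agonist was added and the cells incubated overnight. NF-κB activity was read from supernatant SEAP with QUANTI-Blue at 620 nm absorbance, and IRF activity from Lucia luciferase with QUANTI-Luc by luminescence. Each signal was expressed as fold change by dividing by the mean agonist-only control on the same plate. Two replicate plates were averaged, with errors obtained by propagation.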

Experiment [2] has the same test system. The experiment can be described thus: IRF reporter (Lucia luciferase) activity fold change vs agonist alone; higher = enhanced IRF activity. In short, it runs like this:
as §1

For experiment [3] the test system is unchanged. Briefly: viability score (confluency relative to resting cells, overnight) (fraction); higher = more viable, active = viable (0.7 or more). In short, it runs like this: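 A compound met the cutoff when both of two confluency masks exceeded 70% of resting cells. Those masks were made with IncuCyte software from IncuCyte images of RAW-Dual macrophages treated overnight at 10 μM final. This is the basis of the viability score, which is confluency relative to resting cells.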

[4] abbreviates: agonist: CpG ODN 1826 0.5 ug/mL.

For the compound `NNC(=O)c1ccncc1`, the results for the NF-kB reporter in experiment [1] (setting [4]), in experiment [1] (agonist: LPS 0.1 ug/mL) and in experiment [1] (agonist: MPLA […]) were 1.51 ± 0.21, 1.33 ± 0.21 and 1.31 ± 0.14, respectively. Further, the results for the IRF reporter in experiment [2] (agonist: 3'3'-cGAMP 10 ug/mL), in experiment [2] (agonist: LPS 0.1 ug/mL) and in experiment [2] (agonist: MPLA […]) were 0.91 ± 0.028, 1.42 ± 0.12 and 1.11 ± 0.14, respectively. In addition, in experiment [3], the viability score is 0.999 (active).
Turning to `Clc1nc(N2CCOCC2)nc(N(c2ccccc2)c2ccccc2)n1`, the figures for the NF-kB reporter in experiment [1] (setting [4]), in experiment [1] (agonist: LPS 0.1 ug/mL) and in experiment [1] (agonist: MPLA […]) were 0.889 ± 0.077, 0.908 ± 0.086 and 1.08 ± 0.12, respectively. The IRF reporter came out at 1.02 ± 0.049 in experiment [2] (agonist: 3'3'-cGAMP 10 ug/mL), 1.41 ± 0.22 in experiment [2] (agonist: LPS 0.1 ug/mL) and 1.53 ± 0.42 in experiment [2] (agonist: MPLA […]). Besides, in experiment [3], the viability score is 1.03 (active).
In the case of `O=C(c1ccc(I)cc1)N(C1CCCCC1)C1CCCCC1`, the values for the NF-kB reporter in experiment [1] (setting [4]), in experiment [1] (agonist: LPS 0.1 ug/mL) and in experiment [1] (agonist: MPLA […]) were 0.976 ± 0.1, 1.03 ± 0.099 and 1.09 ± 0.056, respectively. Besides, the values for the IRF reporter in experiment [2] (agonist: 3'3'-cGAMP 10 ug/mL), in experiment [2] (agonist: LPS 0.1 ug/mL) and in experiment [2] (agonist: MPLA […]) were 0.832 ± 0.044, 1.02 ± 0.13 and 1.18 ± 0.3, respectively. For the same compound, in experiment [3], the viability score was 0.997 (active).
Regarding `CN(C)c1nc(CNC(=O)CSc2nc3ccccc3o2)nc(N(C)C)n1`, the values for the NF-kB reporter in experiment [1] (setting [4]), in experiment [1] (agonist: LPS 0.1 ug/mL) and in experiment [1] (agonist: MPLA […]) were 1.01 ± 0.07, 1.13 ± 0.12 and 1.01 ± 0.067, respectively. In addition, the IRF reporter in experiment [2] (agonist: 3'3'-cGAMP 10 ug/mL) worked out at 0.959 ± 0.048; in experiment [2] (agonist: LPS 0.1 ug/mL), 1.05 ± 0.063; in experiment [2] (agonist: MPLA […]), 1 ± 0.078. In experiment [3], the viability score was 0.979 (active).
In the case of `Cc1cc(=O)n(CC(=O)N2CCC(c3ccccc3F)S(=O)(=O)CC2)cn1` (centres undefined), the NF-kB reporter in experiment [1] (setting [4]) was 1.01 ± 0.06; in experiment [1] (agonist: LPS 0.1 ug/mL), 1.07 ± 0.084; in experiment [1] (agonist: MPLA […]), 0.953 ± 0.09. Besides, the IRF reporter was 1 ± 0.063 in experiment [2] (agonist: 3'3'-cGAMP 10 ug/mL), 1.12 ± 0.081 in experiment [2] (agonist: LPS 0.1 ug/mL) and 1.04 ± 0.091 in experiment [2] (agonist: MPLA […]). Besides, in experiment [3], the viability score is 1 (active).
For `CC(C)(C)C1CCc2c(sc(NC(=O)c3cccs3)c2C(=O)N2CCCC2)C1` (centres undefined), the NF-kB reporter in experiment [1] (setting [4]) was 0.93 ± 0.073; in experiment [1] (agonist: LPS 0.1 ug/mL), 1.06 ± 0.061; in experiment [1] (agonist: MPLA […]), 0.993 ± 0.13. Moreover, the IRF reporter in experiment [2] (agonist: 3'3'-cGAMP 10 ug/mL) was 0.984 ± 0.027; in experiment [2] (agonist: LPS 0.1 ug/mL), 1.14 ± 0.12; in experiment [2] (agonist: MPLA […]) it was 1.03 ± 0.068. Besides, the viability score in experiment [3] is 1.01 (active).
Consider `CC(=O)c1cc(Cl)ccc1OC(=O)c1ccccc1Cl`, for which the NF-kB reporter in experiment [1] (setting [4]) came to 0.767 ± 0.07; in experiment [1] (agonist: LPS 0.1 ug/mL), 0.803 ± 0.051; in experiment [1] (agonist: MPLA […]), 0.757 ± 0.062. Besides, the IRF reporter in experiment [2] (agonist: 3'3'-cGAMP 10 ug/mL) was determined as 0.543 ± 0.025; in experiment [2] (agonist: LPS 0.1 ug/mL), 1.63 ± 0.12; in experiment [2] (agonist: MPLA […]), 1.8 ± 0.24. The viability score in experiment [3] is 0.987 (active).
Turning to `Cc1cc(OC2CN(C(=O)Cc3noc4ccccc34)C2)cc(=O)n1C1CC1`, the values for the NF-kB reporter in experiment [1] (setting [4]), in experiment [1] (agonist: LPS 0.1 ug/mL) and in experiment [1] (agonist: MPLA […]) were 1.18 ± 0.072, 1.08 ± 0.088 and 0.996 ± 0.043, respectively. The IRF reporter in experiment [2] (agonist: 3'3'-cGAMP 10 ug/mL) turned out to be 0.919 ± 0.072; in experiment [2] (agonist: LPS 0.1 ug/mL), 1 ± 0.061; in experiment [2] (agonist: MPLA […]) it was 0.957 ± 0.14. For the same compound, the viability score in experiment [3] was 0.999 (active).
Regarding `O=C(Nc1nc2ccc(Cl)cc2s1)c1ccc(Br)s1`, the NF-kB reporter in experiment [1] (setting [4]) was 0.998 ± 0.062; in experiment [1] (agonist: LPS 0.1 ug/mL), 0.927 ± 0.072; in experiment [1] (agonist: MPLA […]) it was 0.924 ± 0.025. Moreover, the IRF reporter in experiment [2] (agonist: 3'3'-cGAMP 10 ug/mL) was determined as 0.975 ± 0.043; in experiment [2] (agonist: LPS 0.1 ug/mL), 1.06 ± 0.054; in experiment [2] (agonist: MPLA […]) it was 1.09 ± 0.11. For the same compound, the viability score in experiment [3] is 0.999 (active).
For `COC(=O)C1=C(C#N)NC(C)=C(C(=O)OC(C)C)C1c1cccc([N+](=O)[O-])c1` (centres undefined), the NF-kB reporter came to 0.832 ± 0.041 in experiment [1] (setting [4]), 1.01 ± 0.097 in experiment [1] (agonist: LPS 0.1 ug/mL) and 0.929 ± 0.04 in experiment [1] (agonist: MPLA […]). Further, the IRF reporter is 0.978 ± 0.083 in experiment [2] (agonist: 3'3'-cGAMP 10 ug/mL), 1.1 ± 0.068 in experiment [2] (agonist: LPS 0.1 ug/mL) and 1.19 ± 0.12 in experiment [2] (agonist: MPLA […]). Besides, the viability score in experiment [3] is 0.968 (active).
On to `O=C(NNC(=O)c1sc2cc(F)ccc2c1Cl)Nc1ccc(Cl)cc1`, for which the NF-kB reporter in experiment [1] (setting [4]) was determined as 1.02 ± 0.081; in experiment [1] (agonist: LPS 0.1 ug/mL), 0.995 ± 0.086; in experiment [1] (agonist: MPLA […]), 1.05 ± 0.053. Also, the IRF reporter was 0.926 ± 0.15 in experiment [2] (agonist: 3'3'-cGAMP 10 ug/mL), 1.02 ± 0.048 in experiment [2] (agonist: LPS 0.1 ug/mL) and 1.12 ± 0.091 in experiment [2] (agonist: MPLA […]). Moreover, the viability score in experiment [3] is 1 (active).
As for `Cc1cc(C)c(-c2csc(NC(=O)C=Cc3cccs3)n2)c(C)c1`, the NF-kB reporter in experiment [1] (setting [4]) was 0.618 ± 0.048; in experiment [1] (agonist: LPS 0.1 ug/mL), 0.873 ± 0.091; in experiment [1] (agonist: MPLA […]), 1.44 ± 0.066. The IRF reporter in experiment [2] (agonist: 3'3'-cGAMP 10 ug/mL) is 1.02 ± 0.071; in experiment [2] (agonist: LPS 0.1 ug/mL), 1.12 ± 0.097; in experiment [2] (agonist: MPLA […]), 1.89 ± 0.17. For the same compound, the viability score in experiment [3] is 0.8 (active).
